# Source: PubChem BioAssay (National Center for Advancing Translational Sciences (NCATS))
# Most compounds without a hit are left out; they make up all but 7.7% or so of the library.
# HCMV inh: qHTS Assay for inhibitors of the human cytomegalovirus (HCMV); HFF cells, HCMV-luciferase reporter, 72 h; active compounds read low; activity change, negative = inhibition, % at 57.5 µM; 4.5% of 410,000 active; AID 1259415, 2018; in the data active means activity change below about -60%; inconclusive means no clear call, values can overlap the other calls; inactive means above about -39%
#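 HFF cells seeded 16 h at 37C, treated with compounds, infected with luciferase-reporter HCMV at MOI 1 PFU/cell; luciferase read at 72 h post infection, normalized to buffer-only and Salinomycin controls.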
# FMDV antiviral: High Throughput Screening for Foot and Mouth Disease Virus Antivirals | FMDV antiviral cell-based qHTS | Potency, µM (titrated, usually from 57.9 µM), inactives show at the top dose activity change, negative = inhibition, hits mostly inhibitors | 1.2% of 410,000 active | AID 1159524, 2015; calls by dose curve; tested in HEK293T cells; further: read-out not given here; potency means the concentration at half of the fitted maximal effect; nearly all actives have a fitted effect of over 45% in size
# Sm TGR inh: qHTS Assay for the Inhibitors of Schistosoma Mansoni Peroxiredoxins; Schistosoma mansoni thioredoxin glutathione reductase (TGR), Q962Y6; purified TGR, DTNB reduction, TNB absorbance 405 nm; Potency, µM (doses to about 114 µM), for the others: at the top dose activity change, negative = inhibition, hits mostly inhibitors; 3% of 360,000 active; further: potency means the concentration at half of the fitted maximal effect; nearly all actives have a fitted effect of over 60% in size
#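 Kinetic colorimetric format: TGR-catalysed, NADPH-driven DTNB reduction monitored via TNB absorbance. Enzyme dispensed at 20 nM; compound exposure 15 min at room temperature before reaction start.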
# TbPYK inhibitor: qHTS of Trypanosoma Brucei Inhibitors. 0.12% of 410,000 active. pyruvate kinase (Trypanosoma brucei), Q57TT1. Potency, µM (series often up to 76.8 µM), for the others: at the top dose activity, negative = inhibition, most hits filed as inhibitors. TbPYK enzyme, Kinase-Glo Plus ATP luminescence, 45 min. AID 624173, 2012; further: potency means the concentration at half of the fitted maximal effect; nearly all actives have a fitted effect of over 50% in size
#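 Enzyme and substrate buffer are dispensed first and compound is pin-transferred. ADP at 130 uM final then starts the reaction, which runs 45 min at room temperature. Detection reagent is added for 10 min before luminescence is imaged.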
# Giardia FBPA inh: qHTS Assay for Inhibitors of Fructose-1,6-bisphosphate Aldolase from Giardia Lamblia. A8B2U2. purified Giardia FBPA. Potency, µM (top dose mostly 59.6 µM), without a hit: at the top dose activity, negative = inhibition, actives largely listed as inhibitors. 0.71% of 290,000 active; further: potency means the concentration at half of the fitted maximal effect; nearly all actives have a fitted effect of over 55% in size
# Target sequence (A8B2U2 whole entry, looked up): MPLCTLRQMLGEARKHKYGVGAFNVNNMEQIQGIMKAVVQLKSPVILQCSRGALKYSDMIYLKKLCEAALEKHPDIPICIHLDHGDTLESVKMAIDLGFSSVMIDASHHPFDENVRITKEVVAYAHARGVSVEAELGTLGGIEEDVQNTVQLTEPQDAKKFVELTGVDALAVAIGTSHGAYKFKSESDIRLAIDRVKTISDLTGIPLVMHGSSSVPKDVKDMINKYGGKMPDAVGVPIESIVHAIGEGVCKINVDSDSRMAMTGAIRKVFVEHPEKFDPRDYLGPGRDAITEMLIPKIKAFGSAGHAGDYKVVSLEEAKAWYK
#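 Giardia FBPA (40 nM reagent) was preincubated 10 min at RT with compound (up to 57.5 uM final), then substrate plus GAPDH/TPI/NAD/arsenate coupling system with diaphorase/resazurin was added; resorufin fluorescence (525/598 nm) was read after 20 min.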
# RE007 growth inh: qHTS Assay for Inhibitors of the HIV-1 protein Vpr; AID 651644, 2012; S. pombe RE007 Vpr strain, BacTiter-Glo ATP luminescence, 24 h; Potency, µM (doses to about 92.2 µM), for the others: top-dose activity change, negative = less growth, most hits filed as inhibitors; 0.21% of 360,000 active; active means well fitted falling curve with a large enough effect; inconclusive means small, poorly fitted or top-dose-only effect; inactive means no such curve, though single readings can be large or run the other way; further: potency means the concentration at half of the fitted maximal effect; nearly all actives have a fitted effect of over 50% in size
#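 Fission yeast RE007 carrying one integrated HIV-1 vpr copy, seeded at OD 0.01 in PMG+AL medium with 23 nL pinned compound. Grown 24 h at 30 degrees; viability read by BacTiter-Glo luminescence after 5 min.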
# An asterisk follows results filed as active; ? = inconclusive; · = no result given; [ ] = another dose, or the depositor's remark. Unless noted, the call rests on the fitted dose curve; in most records, active means well fitted curve in the direction sought with a large enough effect; inconclusive means small, poorly fitted or top-dose-only effect, or another doubt; inactive means no such curve, though single readings can be large; an effect the other way counts as inactive or inconclusive. On the % scale 0 is the no-effect control and ±100 the full control effect.
SMILES,HCMV inh,FMDV antiviral,Sm TGR inh,TbPYK inhibitor,Giardia FBPA inh,RE007 growth inh
COc1ccc(NCc2cccnc2)cc1,-86*,12%,-1%,-11%,-1%,-12%
O=C(N/N=C/c1ccc(O)cc1O)c1ccc(CN2C(=O)c3cccc4cccc2c34)cc1,-101*,-19%,·,1%,-12%,-8%
O=C(Nc1cccs1)Nc1c(F)c(F)c(F)c(F)c1F,-61*,20%,-24%,-10%,-4%,5%
COc1cccc(NC(CNS(=O)(=O)c2ccc(C)cc2)c2ccccc2)c1 (stereo not given),-22,-11%,0%,-5%,·,·
OC(c1ccccc1)(c1nc(-c2ccc3ccccc3c2)cs1)C(F)(F)F (stereo not given),-83*,3%,·,-2%,·,?
NC(C(=O)O)c1cc(O)c(Cl)c(O)c1 (stereo not given),·,1%,·,·,·,·
CSC1=NC(C)(C)C=C(/C=C/c2c(Cl)cccc2Cl)N1,20,-7%,16µM*,-7%,-19%,-11%
COc1cccc2c(=O)cc(C)n(CC(=O)Nc3ccc(C)c(C)c3)c12,-17,?,-11%,6%,-1%,10%
CCC1CN2CCc3cc(OC)c(OC)cc3C2CC1CC1NCCc2c1[nH]c1ccc(O)cc21 (stereo not given),-99*,?,·,-16%,·,-25%
Cc1ccccc1-n1nc(CSc2nc3ccccc3[nH]2)c(-c2ccccc2)c1N,-87*,?,-2%,-11%,0%,-21%
O=C(C[n+]1cccc(Br)c1)c1ccccc1,61,2%,-4%,0%,-1%,15%
COc1ccccc1NC(=O)c1oc2ccccc2c1NC(=O)C1CCCCC1,3,-16%,4%,0%,·,·
CCOC(=O)[C@]12Cc3cc(C)ccc3[C@H]1N(Cc1ccccc1)C(=O)c1cc(OC)ccc12,-35,?,·,4%,·,-20%
COCCNC(=O)C(=O)Nc1ccc2nc3n(c(=O)c2c1)CCCCC3,24,-3%,10%,1%,·,·
O=C1NC(=Nc2cccc(Cl)c2)SC1Cc1cccc(Cl)c1Cl (stereo not given),-78*,·,8%,-10%,1%,7%
CCNC(C)Cc1ccc2c(c1)OCO2 (stereo not given),·,·,·,6%[157 µM],·,·
CCn1ncc(CN2CCC(C(=O)Nc3cccc(-c4cccc(F)c4)c3)CC2)c1C,?,?,-14%,-6%,·,4%
CC(=O)Nc1ccc(S(=O)(=O)NCCSCc2ccccc2Cl)cc1,-84*,-27%,6%,1%,3%,-3%
CCOC(=O)c1cc2c(=Cc3ccc(N(C)C)cc3)c3ccccc3n2[n+]1C,-88*,18µM*,·,-30%,·,?
CCCCNC(=O)Cn1nc(Cc2ccncc2)c2ccccc2c1=O,-62*,-21%,31%,1%,-10%,-1%
C#CCCCO/N=C1/C[C@@H](O)[C@@H](O)[C@@H]2[C@@H]3C(=O)N(CC)C(=O)[C@H]3CC[C@@H]12,·,·,·,·,3%[12.9 µM],·
O=C(CSc1ccccc1)N1CCCC(N2CCN(c3ccc(F)cc3)CC2)C1 (stereo not given),-70*,-17%,1%,3%,·,-3%
O=S(=O)(c1ccc(Cl)cc1)N1CCN=C1SCc1cccc(Cl)c1,-62*,?,-13%,-1%,-7%,-17%
Cc1cc(C)nc(N2CCC(C(=O)NCc3cccs3)CC2)n1,-93*,24%,0%,-1%,3%,5%
Nc1nc(-c2ccc(-n3nncc3-c3ccco3)cc2)cs1,·,-2%,-16%,-13%,5%,5%
SMILES,HCMV inh,FMDV antiviral,Sm TGR inh,TbPYK inhibitor,Giardia FBPA inh,RE007 growth inh
CCCCC/C=C\C/C=C\C/C=C\C/C=C\CCCC(=O)O[C@@H](CO)COCCCCCCCCCCCCCCCC,·,-7%[6.7 µM],·,·,-2%,·
CCOC(=O)C1=C(O)/C(=C/c2cn(CC(=O)N3CCCC3)c3ccccc23)SC1=Nc1ccccc1,·,8.9µM*,-8%,4%,-2%,9%
CCN(CC)c1ccc(Nc2nc(N3CCOCC3)c3ccccc3n2)cc1,-96*,?,-6%,?,-11%,15%
CN1CCN(c2ccc(NC(=O)c3ccco3)cc2Cl)CC1,115,21%,-1%,-8%,0%,-1%
CC(=O)Nc1ccccc1-c1nc2ccccc2n(Cc2cccc(Br)c2)c1=O,5,-24%,4%,-5%,·,·
N#Cc1nc(-c2ccc(COc3ccccc3)o2)oc1NCc1ccccc1,?,-21%,2%,5%,·,·
O=C(Nc1nonc1NC(=O)c1cccs1)c1cccs1,-93*,?,1%,1%,7%,-9%
CC(NC(=O)CCc1nnc(-c2ccc(-c3ccccc3)cc2)o1)c1nc2ccccc2[nH]1 (stereo not given),-68*,?,?,3%,-21%,-22%
COc1cc(-c2csc(N3CCOCC3)n2)cc(OC)c1OC,137,-12%,5%,-22%,-12%,-23%
C=CCN(c1ccccc1)S(=O)(=O)c1cccc(C(=O)Nc2ccc(N3CCOCC3)cc2)c1,?,22µM*,3%,6%,·,7%
Oc1cccc(Nc2nc(-c3ccccc3Cl)nc3ccccc23)c1,?,?,3%,2%,6%,9%
CCc1c(C)c(C#N)c2nc3ccccc3n2c1NCCOC,?,-5%,40µM*,1%,6%,1%
COc1ccc(-n2nc3c(N4CCC(C(=O)NCc5ccccc5C)CC4)nnc(C)c3c2C)cc1,?,-11%,6%,-2%,·,7%
O=c1c2sc3ccccc3c2n(Cc2cccc(C(F)(F)F)c2)c(=O)n1Cc1ccco1,8,-22%,-25%,-6%,·,·
Cc1ccc(N2CC(C(=O)NCCC(C)C)CC2=O)cc1 (stereo not given),-5,-9%,-5%,-10%,2%,24%
